An excerpt weighted towards active compounds, which were near 2% of everything screened.
Efa HMGR inh = blocks class II HMG-CoA reductase of Enterococcus faecalis. purified E. faecalis HMGR, NADPH absorbance 340 nm kinetic. inhibition, % at 10 µM. hit rate 0.41% among 190,000. AID 1066;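 active means inhibition above a set limit, the median over all tested compounds plus 3 SD, cut at about 9.5% in these data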;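 further: enzyme runs in reverse so mevalonate oxidation gives rising NADPH absorbance; 0% = complete reaction with DMSO and 100% = background rate lacking mevalonate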
Hsp70 activator = switches on Hsp70 transcription; HeLa Hsp70 promoter luciferase reporter, luminescence; scaled: vehicle 0, proteasome-inhibitor control 100%; hit rate 0.04% among 200,000; AID 1203; activation, % at 10 µM;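 active means activation above the mean across all tested compounds plus 3 SD, cutoff set per campaign, cut at about 5.5% in these data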;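 further: 100% = MG132 at 30 µM as the positive control and 0% = DMSO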
Arbovirus anti = arbovirus infection inhibition; hit rate 0.37% among 200,000; AID 1251; arbovirus infection cell-based antiviral screen; inhibition, % at 10 µM; in the data active means inhibition above about 30%
Wee1 degr inh = blocks degradation of human Wee1 kinase; reporter increase, % at 5 µM; hit rate 1.2% among 220,000; HeLa Luc-Wee1K328M stability, luciferase luminescence; 100% = proteasome inhibitor MG132 effect;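 active means activation above the mean of all tested compounds plus 3 SD, set per screening run, cut at about 8.8% in these data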;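 further: cells exposed to compound for 20 h before luminescence read; 0% = DMSO alone and 100% = MG132 at 30 µM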
Target sequence (P30291 whole entry K328M): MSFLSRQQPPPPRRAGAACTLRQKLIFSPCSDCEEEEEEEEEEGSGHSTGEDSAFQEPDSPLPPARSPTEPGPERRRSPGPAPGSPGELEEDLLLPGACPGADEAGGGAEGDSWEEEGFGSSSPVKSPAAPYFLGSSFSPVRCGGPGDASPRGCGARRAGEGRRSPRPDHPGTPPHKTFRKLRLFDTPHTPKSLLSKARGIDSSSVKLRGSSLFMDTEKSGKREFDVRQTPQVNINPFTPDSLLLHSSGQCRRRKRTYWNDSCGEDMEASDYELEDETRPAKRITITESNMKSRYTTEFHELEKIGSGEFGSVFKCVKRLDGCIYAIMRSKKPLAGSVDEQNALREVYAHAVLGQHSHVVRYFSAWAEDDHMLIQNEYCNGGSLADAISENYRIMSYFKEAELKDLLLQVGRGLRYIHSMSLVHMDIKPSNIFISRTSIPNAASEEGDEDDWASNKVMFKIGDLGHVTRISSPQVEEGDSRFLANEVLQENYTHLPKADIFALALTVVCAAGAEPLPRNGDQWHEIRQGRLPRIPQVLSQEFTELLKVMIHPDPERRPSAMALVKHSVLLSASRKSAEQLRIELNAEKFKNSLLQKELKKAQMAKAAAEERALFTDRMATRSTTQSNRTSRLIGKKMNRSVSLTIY
PKD1 inh = blocks activity of human protein kinase D1 | inhibition, % (no concentration beside the values) | hit rate 0.056% among 200,000 | AID 797 | PKD1 kinase fluorescence polarization assay; in the data active means inhibition above about 50%
* = called active by the depositor; ! = a repeat was not active.

`CC(=O)Nc1ccc(NC(=O)COc2ccc(Br)cc2C)cc1` gave Efa HMGR inh 2.8, Hsp70 activator -0.1, Arbovirus anti -0.2, Wee1 degr inh -1.2 and PKD1 inh 0.7.
For CCc1ccc(C(=O)NCc2cnn(C)c2)s1 the results were Efa HMGR inh 0.0, Hsp70 activator -0.3, Arbovirus anti -2.4, Wee1 degr inh -1.5 and PKD1 inh -129.2.
For COc1ccc(OC)c(NC(=O)CNC(=O)c2ccc([N+](=O)[O-])cc2)c1 the results were Efa HMGR inh -8.0, Hsp70 activator -0.1, Arbovirus anti -0.7, Wee1 degr inh 0.3 and PKD1 inh 3.4.
Screening Cc1ccc(-n2cccc2/C=C2\C(=N)N3N=C(C(C)C)SC3=NC2=O)cc1 returned Efa HMGR inh -4.1, Hsp70 activator -0.4, Arbovirus anti 32.4*, Wee1 degr inh -1.2 and PKD1 inh -3.9.
For COc1ccc(Nc2cc(Cl)nc(N)n2)cc1 the results were Efa HMGR inh 10.9*, Hsp70 activator 0.3, Arbovirus anti 5.2, Wee1 degr inh -0.8 and PKD1 inh 0.4.
Screening O=C(c1cccs1)N(c1ccc(F)cc1)C1C=CS(=O)(=O)C1 (configuration not stated) returned Efa HMGR inh 16.9*, Hsp70 activator -0.1, Arbovirus anti 2.0, Wee1 degr inh -1.4 and PKD1 inh -9.0.
`CCCNC(=O)NC(=O)CSc1nncs1` gave Efa HMGR inh -0.3, Hsp70 activator -0.2, Arbovirus anti 17.9, Wee1 degr inh 1.5 and PKD1 inh -1.5.
Screening CC1C/C(=C\c2cccnc2)C(=O)/C(=C/c2cccnc2)C1 (configuration not stated) returned Efa HMGR inh -3.6, Hsp70 activator 110.0*, Arbovirus anti -30.8, Wee1 degr inh -3.3 and PKD1 inh -3.6.
For NS(=O)(=O)c1cccc(NC(=O)COC(=O)C2CCCCC2)c1 the results were Efa HMGR inh 11.1*, Hsp70 activator 0.0, Arbovirus anti 3.5, Wee1 degr inh 0.7 and PKD1 inh -7.2.
For Cc1ccc(Cl)cc1NC(=O)COC(=O)C12CC3CC(CC(C3)C1)C2 the results were Efa HMGR inh 14.0*!, Hsp70 activator -0.2, Arbovirus anti -2.0, Wee1 degr inh -1.5 and PKD1 inh -0.4.
For CC(C)CC(NC(=O)c1ccc(Cl)cc1)C(=O)OCc1cc([N+](=O)[O-])cc2c1OCOC2 (configuration not stated) the results were Efa HMGR inh -0.4, Hsp70 activator -0.4, Arbovirus anti -3.3, Wee1 degr inh 2.6 and PKD1 inh -2.7.
For COc1ccc(-n2nc(C)c3sc(C)nc3c2=O)cc1 the results were Wee1 degr inh -0.4.
COc1ccc(NC(=O)CCN2C(=O)c3ccncc3C2=O)cc1OC was read as Wee1 degr inh 0.2.
O=C(Nc1ccccc1N1CCOCC1)c1cccnc1 was read as Efa HMGR inh 10.1*, Hsp70 activator -0.2, Arbovirus anti 21.2, Wee1 degr inh 1.0 and PKD1 inh -2.5.
Screening COC(=O)COc1cccc2c(=O)n(CC(=O)NCCc3ccccc3)ccc12 returned Efa HMGR inh -2.2, Hsp70 activator -0.1, Arbovirus anti 1.2, Wee1 degr inh 1.2 and PKD1 inh -6.3.
For CCS(=O)(=O)c1ccc2c(c1)N(S(C)(=O)=O)CC(C(=O)NN)O2 (configuration not stated) the results were Efa HMGR inh 0.2, Hsp70 activator 0.3, Arbovirus anti 0.8, Wee1 degr inh -2.6 and PKD1 inh -1.3.
`CC(=O)N1CCN(Cc2nc3cc(NC(=O)Nc4ccccc4)ccc3n2C)CC1` gave Efa HMGR inh -1.9, Hsp70 activator 0.1, Arbovirus anti -0.4, Wee1 degr inh 6.1 and PKD1 inh -2.6.
For O=C(O)c1cc(-c2ccc(N3CCOCC3)cc2)nn1-c1ccccc1Cl the results were Efa HMGR inh 20.8*, Hsp70 activator -0.2, Arbovirus anti 16.2, Wee1 degr inh 1.6 and PKD1 inh -0.8.
Screening COc1cccc(CSc2nc3ccccc3[nH]2)c1 returned Efa HMGR inh 5.2, Hsp70 activator 0.3, Arbovirus anti -1.6, Wee1 degr inh 9.0* and PKD1 inh -4.0.
For S=C(NCc1ccco1)N1CCN(C/C=C/c2ccccc2)CC1 the results were Efa HMGR inh -2.6, Hsp70 activator -0.7, Arbovirus anti 18.0, Wee1 degr inh -2.1 and PKD1 inh 2.2.
`O=S(=O)(Nc1ccc(S(=O)(=O)Nc2ccccc2)cc1)c1ccccc1` gave Efa HMGR inh -1.6, Hsp70 activator -0.5, Arbovirus anti 13.9, Wee1 degr inh 9.2* and PKD1 inh -5.9.
Screening Cn1nc([N+](=O)[O-])nc1Sc1nnnn1-c1ccc(C(=O)O)cc1 returned Efa HMGR inh 16.5*, Hsp70 activator -0.4, Arbovirus anti -1.4, Wee1 degr inh -0.8 and PKD1 inh 3.0.
`O=C(O)/C(=C\c1ccc(-c2ccc(F)cc2)o1)c1ccccc1` gave Efa HMGR inh -3.3, Hsp70 activator -0.3, Arbovirus anti 44.1*, Wee1 degr inh -2.0 and PKD1 inh -4.8.
Screening O=C(O)c1ccc2c3c(cccc13)C(=O)N(c1ccccc1)C2=O returned Efa HMGR inh -0.9, Hsp70 activator 0.0, Arbovirus anti -2.6, Wee1 degr inh 2.4 and PKD1 inh -6.2.
O=C(NCc1ccccn1)C(=O)NN=C1CCCCCCC1 was read as Efa HMGR inh 2.3, Hsp70 activator 0.0, Arbovirus anti 2.0, Wee1 degr inh 0.8 and PKD1 inh -5.6.
Screening COc1ccc(OC)c(/C=C2\SC(=S)N(C(C(=O)O)c3ccccc3)C2=O)c1 (configuration not stated) returned Wee1 degr inh 9.7*.
For CCOC(=O)C1=C(C)N(CCCC(=O)O)C(=O)NC1c1ccccc1OS(=O)(=O)c1ccc(C)cc1 (configuration not stated) the results were Efa HMGR inh -8.4, Hsp70 activator -0.5, Arbovirus anti -4.2, Wee1 degr inh -0.8 and PKD1 inh -1.6.
`O=C(CN1CCN(Cc2ccccc2)CC1)N/N=C/c1ccccc1F` gave Wee1 degr inh -1.4.
Screening CCOC(=O)c1ccc2nc(NC(C)=O)sc2c1 returned Efa HMGR inh 5.2, Hsp70 activator 0.1, Arbovirus anti -0.1, Wee1 degr inh 9.4* and PKD1 inh -4.1.
`CCn1c(COc2cccc3ccccc23)nnc1SCC(=O)OC1CCCCC1` gave Efa HMGR inh -0.1, Hsp70 activator -0.2, Arbovirus anti 33.8*, Wee1 degr inh -4.0 and PKD1 inh -2.0.
